The results in this text go back to PubChem BioAssay AID1347406.

Activity calls are given as the source filed them.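 How the source made its calls: active means IC50, the dose giving half inhibition, at or below 10 µM; inconclusive means IC50 above 10 µM up to 20 µM; inactive means IC50 over 20 µM.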

Ubiquitin-like modifier-activating enzyme 1 (Homo sapiens), sequence (P22314 whole entry, looked up): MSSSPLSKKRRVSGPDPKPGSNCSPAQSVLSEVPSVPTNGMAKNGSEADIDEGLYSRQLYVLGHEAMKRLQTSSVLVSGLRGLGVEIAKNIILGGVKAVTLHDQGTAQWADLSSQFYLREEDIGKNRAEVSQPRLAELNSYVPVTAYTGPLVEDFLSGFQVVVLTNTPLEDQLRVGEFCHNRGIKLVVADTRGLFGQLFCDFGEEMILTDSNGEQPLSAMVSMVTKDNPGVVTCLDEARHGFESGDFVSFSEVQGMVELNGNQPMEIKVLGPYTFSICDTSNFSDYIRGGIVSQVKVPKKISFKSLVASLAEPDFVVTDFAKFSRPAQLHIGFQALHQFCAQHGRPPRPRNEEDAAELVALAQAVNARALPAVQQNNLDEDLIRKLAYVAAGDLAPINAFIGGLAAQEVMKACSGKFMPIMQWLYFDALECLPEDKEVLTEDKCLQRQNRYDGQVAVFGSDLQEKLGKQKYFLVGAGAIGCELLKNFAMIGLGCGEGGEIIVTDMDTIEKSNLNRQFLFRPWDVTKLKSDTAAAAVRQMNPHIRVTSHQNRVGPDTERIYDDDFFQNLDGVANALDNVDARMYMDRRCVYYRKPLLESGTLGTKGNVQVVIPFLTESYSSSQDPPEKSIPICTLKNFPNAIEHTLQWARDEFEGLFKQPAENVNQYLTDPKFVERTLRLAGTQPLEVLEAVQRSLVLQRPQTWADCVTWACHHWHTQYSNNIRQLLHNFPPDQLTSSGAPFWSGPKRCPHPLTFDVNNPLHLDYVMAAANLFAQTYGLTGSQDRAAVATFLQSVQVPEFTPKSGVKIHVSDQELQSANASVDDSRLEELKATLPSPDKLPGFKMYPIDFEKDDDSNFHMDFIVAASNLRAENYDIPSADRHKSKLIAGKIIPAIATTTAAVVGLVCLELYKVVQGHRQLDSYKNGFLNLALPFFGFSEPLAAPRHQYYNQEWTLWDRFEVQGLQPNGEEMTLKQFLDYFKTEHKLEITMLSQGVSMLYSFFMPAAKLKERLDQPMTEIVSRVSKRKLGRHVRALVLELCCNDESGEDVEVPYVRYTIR

This assay concerns the target Ubiquitin-like modifier-activating enzyme 1 (Homo sapiens) (UniProt P22314). The assay can be described thus: inhibition of ubiquitin E1 thioester formation – biochemical, gel-based, fluorescent Ub (AID 1347406). As to conditions: fluorescent Ub gel imaging.
On to `CCOc1ccc2nc3cc(NC(=O)c4ccco4)ccc3c(N)c2c1`, for which the outcome is “inactive; >50 µM”.

Turning to `CCCCCCCCCOc1ccc(C#CC(=O)O)cc1`, the molecule was classed as inactive. For `CN(CCC(=O)C=Cc1ccc(Cl)c(Cl)c1)CCc1ccc2c(c1)OCO2`, the outcome was “inactive; >50 µM”. In the case of `NCCCSc1nc2c(c(=O)n1Cc1ccccc1)C1(CCCCC1)Cc1ccccc1-2`, the outcome was “inactive; >50 µM”. Regarding `CCOC(=O)c1c(NC(=O)CCC(=O)O)sc(C)c1-c1ccc(CC(C)C)cc1`, the outcome was “inactive; >50 µM”. As to `CCNc1ccc(Br)cc(C(=O)/C=C/c2c(Cl)cccc2Cl)c1=O`, the outcome is “inactive; >50 µM”. With `CNc1ccccc(C(=O)C=Cc2ccc3c(c2)OCO3)c1=O`, the outcome was “inactive; >50 µM”.
